EP2 modulator – modulators of human EP2 prostaglandin E2 receptor. hit rate 0.83% among 260,000. AID 940. induction, % at 25 µM. EP2-expressing cells, cAMP HTRF FRET, PGE2 co-stimulation. P43116;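 active = compounds whose cAMP rise, as percent of the full-agonist control response, exceeds 60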;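 note: rat C6 glioma line stably carrying human EP2 under a CMV promoter; the protocol text gives 20 µM as final concentration; 100% = response of wells given 1 µM PGE2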
Target sequence (P43116 whole entry, looked up): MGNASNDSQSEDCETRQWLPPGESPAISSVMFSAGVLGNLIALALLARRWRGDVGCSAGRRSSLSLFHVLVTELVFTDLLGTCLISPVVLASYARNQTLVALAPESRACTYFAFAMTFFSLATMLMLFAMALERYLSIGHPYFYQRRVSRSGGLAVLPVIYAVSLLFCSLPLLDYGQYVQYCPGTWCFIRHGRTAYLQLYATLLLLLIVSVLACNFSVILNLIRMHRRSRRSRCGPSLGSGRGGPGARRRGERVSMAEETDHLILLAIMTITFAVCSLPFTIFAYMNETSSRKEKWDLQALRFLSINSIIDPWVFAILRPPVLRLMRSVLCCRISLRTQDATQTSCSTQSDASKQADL
SKN-1 inh – C. elegans SKN-1 inhibition; C. elegans VP596 Pgst-4::GFP/RFP ratio, acrylamide-induced, 24 h; inhibition, % at 21.8 µM; hit rate 0.49% among 360,000; AID 624304;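 active = interference check ratio from 0.5 to 1.5 plus GFP to RFP signal ratio inhibition reaching or exceeding a fixed threshold, cut at about 30% in these data, passing the limit was not always enough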
RAM network inh – blocks the yeast RAM network. S. cerevisiae dse1pr::URA3 reporter, 5-FOA growth OD615, 2 d; analog-sensitive cbk1-as2 kinase mutant strain. inhibition, % at 50 µM. hit rate 1.8% among 190,000;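 active = inhibition above a set limit, 3 SD over mean compound inhibition, cut at about 8.4% in these data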;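 note: 0% = DMSO-only wells with no growth and 100% = 10 µM 1-NA-PP1 full growth; inhibition rescues growth on 5-FOA so higher OD means more RAM inhibition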
PG9 Ab binder – binds the HIV-1 gp120 antibody PG9. TR-FRET gp120-PG9 antibody binding. inhibition, % at 6.7 µM. hit rate 0.43% among 360,000; in the data active = inhibition above about 8.5%
Rev-erbA mod – modulators of human Rev-erb alpha DNA binding; P20393; Rev-erbα–FITC-DNA binding, fluorescence polarization, 90 min; activity, % at 10 µM; hit rate 0.79% among 370,000; AID 1259318;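 active = activity above about 14%, limit read from the data; passing the limit was not always enough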;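 note: 0% = DMSO wells with 35 nM protein and 100% = DMSO wells with 750 nM protein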
PGE2 EP2 inh – inhibitors of human EP2 prostaglandin E2 receptor; P43116; C6 glioma cells expressing human EP2, cAMP TR-FRET; cells stimulated with saturating PGE2; inhibition, % at 25 µM; hit rate 0.52% among 260,000; AID 1422;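 active = percent inhibition above 40 after rounding to a whole number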;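 note: rat C6 glioma host cells with rolipram phosphodiesterase inhibitor present; the protocol text gives 20 µM as final concentration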
EP2 cAMP induct – EP2 receptor cAMP induction, counter-screens negative | calls only at 20 µM (by protocol) | shares compounds with EP2 modulator | hit rate 47% among 1,300 | AID 1080 | C6 glioma EP2 cells, cAMP HTRF induction; plus low (about EC15) PGE2 agonist;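 active = cAMP induction above 50% in the main assay while under 30% in all four parallel counter assays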;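 note: rat C6 glioma cells stably expressing human EP2 receptor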
* = called active by the depositor; i = inactive; · = not tested or not shown; + = active, no number; ! = repeats disagree. In the library only some 2.9% were active in any assay of this set; here they are far more common.

SMILES	EP2 modulator	SKN-1 inh	RAM network inh	PG9 Ab binder	Rev-erbA mod	PGE2 EP2 inh	EP2 cAMP induct
CCCOc1ccc(Cl)cc1CNc1ccccc1	73*	7	-1	-1	1	2	+
N#CC1=C(N)OC2=C(C(=O)CCC2)C1c1ccc(-c2cccc(C(F)(F)F)c2)o1 (stereo not drawn)	-30	·	·	·	·	10	·
CC(C)Cc1nc(SCc2cccnc2)c2c(=O)n(C)c(=O)n(C)c2n1	63*	-14	1	-1	-7	5	i
Cc1cc(C)c2c(N)c(C(=O)Nc3cccc(Cl)c3Cl)sc2n1	4	·	·	·	·	16	·
CCOC(=O)c1c(NC(=O)c2ccc(Br)o2)sc(C)c1CC	74*	15	8	3	-3	5	+
CCOc1cc(C2/C(=C(/O)c3ccc(Cl)cc3)C(=O)C(=O)N2CC(C)O)ccc1O (stereo not drawn)	11	·	·	·	·	13	·
COc1cc(C2SC(NC(C)=O)=NN2C(C)=O)ccc1OC(C)=O (stereo not drawn)	5	·	·	·	·	14	·
COc1ccc(CN2C(=O)CN=C2Nc2cc(C)ccc2C)cc1	70*	34	0	-1	-1	10	i
CCc1cc(-c2[nH]ncc2-c2ccc(OC)cc2)c(O)cc1O	·	-6	·	0	-3	·	·
COc1ccc(CC(=O)NC2CC(C)(C)Cc3c2cnn3C)cc1 (stereo not drawn)	-16	·	·	·	·	9	·
COc1cc(/C=C/c2ccc3cccc([N+](=O)[O-])c3n2)ccc1OCC(=O)O	73*	11	6	-2	0	4	+
COC1CCCC(C(=O)N2CCC[C@H]2Cn2nc(-c3ccc(F)cc3)ccc2=O)C1 (stereo partly drawn)	-14	·	·	·	·	4	·
O=C(OCC#CCSc1nnc(-c2ccccc2)o1)c1ccco1	1	1	0	0	2	11	·
COc1cccc(C2C(C(C)=O)=C(O)C(=O)N2CCc2ccc(OC)c(OC)c2)c1 (stereo not drawn)	-7	·	·	·	·	7	·
Oc1ccc(NCc2ccccc2OCc2ccccc2F)cc1	30	17	4	-9	1	17	·
O=C(/C(=C/O)N=Nc1ccccc1)c1ccc(Cl)cc1	73*	-4	7	0	-5	1	+
c1ccc(-n2ncc3c(NCc4ccc5c(c4)OCO5)ncnc32)cc1	-55	2	1	2	1	1	·
CCOC(=O)c1cc(C)sc1NC(=O)c1ccc(Cl)s1	65*	-7	5	0	2	7	+
CCc1c(C)nc(N)n2c(SCC(=O)Nc3ccc(N4CCCCC4)cc3)nnc12	18	·	·	·	·	6	·
O=c1c2c(nc3n1CCCCC3)-c1ccccc1CC21CCCCC1	66*	16	9.9*	-3	7	6	+
Cc1cc(C(=O)Nc2cccc(/C=C/C(=O)O)c2)c(C)o1	99*	-6	1	-3	6	3	+
CC(=O)Nc1ccc(/C=C/c2ccc3cccc([N+](=O)[O-])c3n2)cc1	-16	-6	·	-2	7	10	·
Cc1ncccc1-c1cc2cccnc2n1CCC(=O)N1CCCCCC1	-3	·	·	·	·	4	·
COC(=O)CSc1nnc(-c2ccc(N(C)C)cc2)n1C	-34	·	·	·	·	7	·
O=C(CSc1nnc(Cc2ccccc2)n1Cc1ccco1)NC12CC3CC(CC(C3)C1)C2	63*	2	2	-2	0	-3	i
SMILES	EP2 modulator	SKN-1 inh	RAM network inh	PG9 Ab binder	Rev-erbA mod	PGE2 EP2 inh	EP2 cAMP induct
CCn1c(=O)oc2cc(S(=O)(=O)NCCCN(C)c3ccccc3)ccc21	-49	·	·	·	·	4	·
CCC(c1nnnn1Cc1ccco1)N(Cc1cc2cc(C)cc(C)c2[nH]c1=O)CC1CCCO1 (stereo not drawn)	82*	-18	1	-3	1	13	i
Cc1sc(NC(=O)c2ccccc2F)c(CN2CCCCC2)c1C	84*	4	0	-2	8	17	i
N#Cc1ccc(NC(=O)CSc2nc(-c3cccs3)cc(C(F)(F)F)n2)cc1	-41	·	·	·	·	9	·
CSc1nc(SCC(=O)NCc2ccco2)c2c3c(sc2n1)COC(C)(C)C3	33	-14	2	-1	-2	-1	·
O=C(Cc1cccs1)OCC(=O)c1ccco1	3	4	2	0	-6	10	·
CC/C(=N/Nc1ccccc1)c1cnnc(-c2ccccc2)n1	9	4	5	-2	-11	5	·
CN(C)Cc1nc2ccccc2c(=O)n1Cc1nc(-c2cccc([N+](=O)[O-])c2)cs1	43	-15	1	2	2	3	·
CCOc1ccc2[nH]c(=O)c(CN(CC(C)O)C(=S)Nc3cccc(Cl)c3)cc2c1 (stereo not drawn)	-52	·	·	·	·	21	·
CCC[N+]1(CC#CC(O)(c2ccccc2)C2(C)CCCC2)CCCCC1 (stereo not drawn)	-2	·	·	·	·	5	·
CCc1nc(SCC(=O)c2ccccc2)c2c(C)c(C)sc2n1	59	·	·	·	·	12	·
Clc1ccc(Cl)c(Nc2ccnc(SCc3ccccc3)n2)c1	62*	·	·	·	·	36	i
CC(=O)c1ccc(NC(=O)COc2ccccc2C(=O)Nc2ccccc2)cc1	·	5	·	-3	-2	·	·
CCOC(=O)c1sc(NC(=O)C(CC)OC(=O)C(CC(C)C)NC(=O)c2ccccc2)nc1C (stereo not drawn)	67*	17	3	0	0	18	i
O=c1[nH]c(SCc2cccc(Cl)c2)nc2c1CCCC2	66*	13	1	-1	0	9	i
O=S(=O)(C=C(c1ccccc1)c1ccccc1)c1ccccc1	77*	-17	5	2	1	14	+
CCOC(=O)C1=NN(c2cccc(C)c2)C2(S1)SC(C(C)=O)=C(C)N2c1ccccc1 (stereo not drawn)	78*	-1	2	-1	8	2	+
CC1(C)Cc2ccccc2-c2nc3n(c(=O)c21)CCS3	74*	0	2	0	5	10	+
Cc1ccc(NC(=O)c2c(C(F)(F)F)nn(C)c2SCc2cccc(C(F)(F)F)c2)cc1C	23	-4	8	0	4	12	·
COC(=O)c1cc(Br)c(=O)n(Cc2ccco2)c1	18	-8	1	0	-1	-3	·
Clc1ccc2nc(-c3ccncc3)cc(-c3ccccc3)c2c1	55	-5	3	1	4	4	·
CCN(c1ccc(F)cc1)S(=O)(=O)c1ccc2[nH]cc(C(=O)NCCCN3CCOCC3)c(=O)c2c1	-1	-10	1	1	1	2	·
COc1cc(C)c2c(c1C=O)Oc1c(c(C)c(O)c3c1C(O)OC3=O)OC2=O (stereo not drawn)	28	14	1	0	-3	7	·
C=CCSc1nccc(-c2cc(Cl)sc2Cl)n1	67*	11	3	-1	-2	17	i
O=C(c1ccc(Br)o1)N1CCC(Cc2ccccc2)CC1	·	-4	·	-1	-5	·	·
